Data taken from PubChem BioAssay (Tox21).
Records with an inconclusive call do not appear. Activity calls are given as the source filed them. Unless noted, calls come from the whole dose curve; as a rule, active = well fitted curve in the direction sought with a large enough effect in the repeat runs; inconclusive = weak or mixed curves; inactive = no such curve, though single readings can be large; an effect the other way counts as inactive or inconclusive.

Legend:
[1] = qHTS assay to identify small molecule agonists of the vitamin D receptor (VDR) signaling pathway - cell viability counter screen (AID 743224); note: series mostly up to about 63 µM; % is set by controls: 0 for no effect and ±100 for the full control effect; nearly all actives have a fitted effect of over 50% in size
Procedure, shortened: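 VDR-bla cells were preincubated 4 h at 37C/5% CO2, then exposed to compounds for 16 h. After the 2 h room-temperature bla FRET read, CellTiter-Glo was added to the same wells and luminescence read after 30 min.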

[2] = qHTS assay to identify small molecule antagonists of the vitamin D receptor (VDR) signaling pathway - cell viability counter screen (AID 743225); note: % is set by controls: 0 for no effect and ±100 for the full control effect; nearly all actives have a fitted effect of over 50% in size
Procedure, shortened: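 Parallel cytotoxicity test: VDR-UAS-bla HEK 293T, 3 nM (final) 1-alpha,25-dihydroxyvitamin D3 with test compound, 16 h, 37C. Endpoint is CellTiter-Glo luminescence in the same wells.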

[3] = qHTS assay to identify small molecule agonists of the endoplasmic reticulum stress response signaling pathway (AID 1159516; active = well fitted activation curve with a large enough effect in the signal ratio in the repeat runs, not every such curve was filed as active; the % refers to the signal ratio; note: % is set by controls: 0 for no effect and ±100 for the full control effect)
Procedure, shortened: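 CellSensor ESRE-bla HeLa cells, carrying a beta-lactamase reporter driven by the ER stress response element, were plated overnight and exposed to compounds for 5 hr at 37 C. Reporter activity was read as FRET substrate fluorescence after 2 hr at room temperature.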

[4] = qHTS assay to identify small molecule agonists of the endoplasmic reticulum stress response signaling pathway - cell viability counter screen (AID 1159517; calls by dose curve; note: series mostly up to about 61 µM; % is set by controls: 0 for no effect and ±100 for the full control effect; nearly all actives have a fitted effect of over 50% in size)
Procedure, shortened: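 Cells, HeLa ESRE-bla; density, 1,500/well; dosing, 5 hr at 37 C, 5% CO2; readout, CellTiter-Glo luminescence after 30 min RT.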

[5] = qHTS assay to identify small molecule antagonists of the retinoid-related orphan receptor gamma (ROR-gamma) signaling pathway - cell viability counter screen (AID 1159520); note: % is set by controls: 0 for no effect and ±100 for the full control effect; nearly all actives have a fitted effect of over 50% in size
Procedure, shortened: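 Cytotoxicity was read from cellular ATP (CellTiter-Glo luminescence) after 16 hr at 37 C with 1 uM doxycycline induction. The inducer was added 2 hr after compound transfer to Tet-on ROR gamma CHO cells.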

[6] = qHTS assay to identify small molecule agonists of the AP-1 signaling pathway - cell viability counter screen (AID 1159525; calls by dose curve; note: nearly all actives have a fitted effect of over 55% in size)
Procedure, shortened: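 Luminescent ATP readout (Cell Titer Glo, 30 min RT), normalised to DMSO and tetra n-octyl ammonium bromide controls. Cells were ME-180 AP-1-bla in 0.5% dialyzed FBS Opti-MEM, with a 5 h, 37 °C compound exposure.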

[7] = qHTS assay to identify small molecule agonists of the AP-1 signaling pathway (AID 1159526; calls by dose curve; note: % is set by controls: 0 for no effect and ±100 for the full control effect)
[8] = molecular target: Retinoic acid receptor RXR-alpha (Homo sapiens) (UniProt P19793); test: qHTS assay to identify small molecule agonists of the RXR signaling pathway (AID 1159527; calls by dose curve; note: nearly all actives have a fitted effect of over 35% in size; note: potency is the fitted concentration of half-maximal effect; for activation: % is set by controls: 0 for no effect and ±100 for the full control effect)
Retinoic acid receptor RXR-alpha (Homo sapiens), sequence (P19793 whole entry, looked up): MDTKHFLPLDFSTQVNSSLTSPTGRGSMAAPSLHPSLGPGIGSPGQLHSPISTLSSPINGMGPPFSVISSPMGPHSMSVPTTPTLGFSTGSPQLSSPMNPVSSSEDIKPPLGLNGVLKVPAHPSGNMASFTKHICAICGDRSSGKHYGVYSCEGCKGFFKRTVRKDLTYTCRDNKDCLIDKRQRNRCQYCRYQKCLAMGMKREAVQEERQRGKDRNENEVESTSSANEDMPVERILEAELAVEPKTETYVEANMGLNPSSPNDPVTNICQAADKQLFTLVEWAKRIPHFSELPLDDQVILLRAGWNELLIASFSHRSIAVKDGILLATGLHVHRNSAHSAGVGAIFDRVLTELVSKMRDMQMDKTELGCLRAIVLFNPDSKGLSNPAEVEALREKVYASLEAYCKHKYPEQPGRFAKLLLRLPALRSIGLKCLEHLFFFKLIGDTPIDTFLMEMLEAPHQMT
Procedure, shortened: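 16 hr incubation of compound-treated RXR-alpha-UAS-bla HEK 293T cells (2% charcoal-stripped FBS, 37 C) preceded a 2 hr room-temperature LiveBLAzer FRET substrate step and blue/green fluorescence measurement.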

[9] = qHTS assay to identify small molecule agonists of the RXR signaling pathway - cell viability counter screen (AID 1159529)
Procedure, shortened: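 In this parallel viability measure, GeneBLAzer RXR-alpha HEK 293T cells (2% charcoal-stripped FBS) were given a 5 hr preincubation, treated with compounds 16 hr at 37 C, and read by CellTiter-Glo luminescence.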

[10] = qHTS assay to identify small molecule antagonists of the retinoid acid receptor (RAR) signaling pathway - cell viability counter screen (AID 1159551); note: % is set by controls: 0 for no effect and ±100 for the full control effect; nearly all actives have a fitted effect of over 35% in size
Procedure, shortened: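 C3RL4 cells were seeded overnight at 37 C, then treated with compounds plus 1 uM (final) retinol for 6 h at 37 C. Viability was read as ATP by CellTiter-Glo luminescence after 30 min at room temperature.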

[11] = qHTS assay to identify small molecule antagonists of the retinoic acid receptor (RAR) signaling pathway (AID 1159552)
Procedure, shortened: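 C3RL4 RARE-luc cells, overnight plating; retinol 1 uM final added right after compound; 6 hr 37 C; luciferase read at 30 min RT.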

[12] = qHTS assay to identify small molecule agonists of the retinoic acid receptor (RAR) signaling pathway (AID 1159553); note: % is set by controls: 0 for no effect and ±100 for the full control effect
Procedure, shortened: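 C3RL4 cells carrying a RARE luciferase reporter were plated overnight at 37 C, then exposed to compounds in DMSO for 6 hr at 37 C and 5% CO2. Luminescence was read 30 min after luciferase reagent addition at room temperature.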

[13] = qHTS assay to identify small molecule antagonists of the estrogen related receptor (ERR) signaling pathway from Tox21 library - cell viability counter screen (AID 1224834); note: % is set by controls: 0 for no effect and ±100 for the full control effect; nearly all actives have a fitted effect of over 30% in size
Procedure, shortened: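 ERR reporter cells were plated 6 h before compound addition, then exposed to test compounds in DMSO for 17.5 h at 37 C. Viability was read as CellTiter-Fluor fluorescence after a 30-minute incubation at 37 C.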

[14] = qHTS assay to identify small molecule agonists of the NFkB signaling pathway - cell viability counter screen (AID 1159515; calls by dose curve; note: series mostly up to about 61 µM; % is set by controls: 0 for no effect and ±100 for the full control effect; nearly all actives have a fitted effect of over 55% in size)
Procedure, shortened: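 NFkB-bla ME-180 cells, 2,000/well, were plated overnight at 37 C, 5% CO2, then exposed to compounds in DMSO for 5 hr. After the bla FRET read, CellTiter-Glo was added to the same wells; luminescence was read after 30 min at room temperature.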

[15] = molecular target: Nuclear receptor ROR-gamma (Homo sapiens) (UniProt P51449); test: qHTS assay to identify small molecule antagonists of the retinoid-related orphan receptor gamma (ROR-gamma) signaling pathway (AID 1159521)
Procedure, shortened: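 Decreased RORE-driven luciferase luminescence indicates antagonism. Tet-on RORγ CHO cells received compound, then 1 uM final doxycycline 2 h later; signal read after 16 h incubation.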

CCCCC1CCC(=O)O1 (stereo unspecified)
inactive: Potency [1] | Potency [2] | outcome [3] | outcome [4] | Potency [5] | outcome [6] | Potency [7] | Potency [8] | Potency [9] | outcome [10] | Potency [11] | Potency [12] | Potency [13]

COc1cc(N)c(Cl)cc1C(=O)NC1CCN(Cc2ccccc2)CC1
inactive: Potency [1] | Potency [2] | outcome [14] | outcome [3] | outcome [4] | Potency [5] | outcome [6] | Potency [7] | Potency [8] | Potency [9] | outcome [10] | Potency [11] | Potency [12] | Potency [13]

Cc1ccsc1C(=CCCN1CCC[C@@H](C(=O)O)C1)c1sccc1C
inactive: Potency [1] | Potency [2] | outcome [14] | outcome [4] | Potency [5] | Potency [7] | Potency [8] | Potency [9] | outcome [10] | Potency [11] | Potency [12] | Potency [13]

C[C@@H]1CN(c2c(F)c(F)c3c(=O)c(C(=O)O)cn(C4CC4)c3c2F)C[C@H](C)N1
inactive: Potency [1] | Potency [2] | outcome [14] | outcome [4] | activity, negative = cytotoxicity [5] 3.95% [at 19 µM] | viability change, negative = cytotoxic [6] 7.6% [at 15.8 µM] | activation [7] -3.66% [at 15.8 µM] | activation [8] 6.08% [at 15.8 µM] | activity change, negative = cytotoxicity [9] 10.3% [at 15.8 µM] | activity change, negative = cytotoxicity [10] 3.44% [at 19 µM] | activity, negative = inhibition [11] 16.3% [at 19 µM] | Potency [12]

CCNCCO
inactive: Potency [1] | Potency [2] | outcome [3] | Potency [5] | Potency [15] | outcome [6] | Potency [9] | outcome [10] | Potency [11] | Potency [12] | Potency [13]

CCOc1ccc(OCC)c(Cl)c1
inactive: Potency [1] | Potency [2] | outcome [14] | outcome [3] | Potency [5] | outcome [6] | Potency [7] | Potency [8] | Potency [9] | outcome [10] | Potency [12]

C=CCCCCCCCCO
inactive: Potency [1] | Potency [2] | outcome [4] | Potency [5] | outcome [6] | Potency [7] | Potency [8] | Potency [9] | outcome [10] | Potency [13]

CC(C)C1=CC2=CC[C@@H]3[C@](C)(CCC[C@@]3(C)C(=O)O)[C@H]2CC1
inactive: Potency [1] | Potency [2] | outcome [14] | outcome [4] | Potency [5] | Potency [15] | outcome [10] | Potency [12]

O=C1C=CC(=O)O1
inactive: Potency [2] | outcome [3] | outcome [4] | Potency [5] | Potency [7] | outcome [10] | Potency [11] | Potency [12] | Potency [13]

CCCCCCCCOC(=O)CCCCCCCCC(=O)OCCCCCCCC
inactive: Potency [2] | outcome [14] | outcome [3] | outcome [4] | Potency [5] | Potency [15] | Potency [7] | Potency [9] | outcome [10] | Potency [12] | Potency [13]
active: Potency [8] 9.77 µM

O=C1CCCCC1C1CCCCC1 (stereo unspecified)
inactive: Potency [2] | outcome [14] | outcome [3] | outcome [4] | Potency [5] | Potency [15] | Potency [7] | Potency [8] | Potency [9] | outcome [10] | Potency [12]

NCCCN1CCN(CCCN)CC1
inactive: Potency [1] | Potency [2] | outcome [14] | outcome [3] | outcome [4] | Potency [5] | Potency [7] | Potency [8] | Potency [9] | outcome [10] | Potency [11] | Potency [12] | Potency [13]
